RECQ1 inh: inhibitors of human RECQ1 DNA helicase. RECQ1 DNA unwinding, red fluorescence kinetic read. Potency, µM (top dose mostly 57.3 µM), actives largely listed as inhibitors. P46063. actives 0.54% (n = 240,000); also: nearly all actives have a fitted effect of over 30% in size
Target sequence (P46063 whole entry, looked up): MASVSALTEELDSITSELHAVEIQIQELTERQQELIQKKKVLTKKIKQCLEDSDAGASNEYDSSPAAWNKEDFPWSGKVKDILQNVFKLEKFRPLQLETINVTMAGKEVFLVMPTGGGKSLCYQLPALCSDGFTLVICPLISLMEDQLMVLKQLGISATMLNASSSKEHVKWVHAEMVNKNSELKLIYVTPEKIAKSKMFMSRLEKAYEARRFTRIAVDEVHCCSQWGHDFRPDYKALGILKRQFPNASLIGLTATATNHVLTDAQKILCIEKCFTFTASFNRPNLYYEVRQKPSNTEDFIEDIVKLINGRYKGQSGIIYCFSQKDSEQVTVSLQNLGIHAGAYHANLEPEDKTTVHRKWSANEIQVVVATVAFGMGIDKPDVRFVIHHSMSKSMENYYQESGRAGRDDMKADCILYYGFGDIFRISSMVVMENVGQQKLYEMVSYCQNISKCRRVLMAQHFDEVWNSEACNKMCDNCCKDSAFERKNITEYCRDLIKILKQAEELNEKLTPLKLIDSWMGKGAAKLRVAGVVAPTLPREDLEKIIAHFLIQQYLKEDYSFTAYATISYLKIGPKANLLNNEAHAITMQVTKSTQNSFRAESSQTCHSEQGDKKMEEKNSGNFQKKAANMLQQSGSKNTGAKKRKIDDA
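50 nM RECQ1T1 preincubated 15 min with compound in Tris pH 8.0 buffer with MgCl2, DTT, Tween-20 and 2.5 ug/ml poly(dI-dC); started with 200 nM TAMRA/BHQ-2 forked duplex and 2 mM ATP. Unwinding read as fluorescence (525/598 nm), two reads 2 h apart.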
TR SRC2 fluor cs: alters Texas Red total fluorescence, flagging assay interference; TRb/SRC2 Texas Red total fluorescence interference; Potency, µM (doses to about 106 µM); actives 0.29% (n = 280,000); active = well fitted curve in either direction with a large enough effect; inconclusive = small, poorly fitted or top-dose-only effect
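Human TRβ ligand-binding domain (0.6 uM) and Texas Red SRC2 peptide (20 nM) in Tris buffer with 1 uM T3 and 5% DMSO were incubated with pinned compound for 5 hr at ambient temperature. Total fluorescence was computed as S + 2P (555/632 nm).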
BLM helicase inh: blocks DNA unwinding by human BLM helicase | recombinant BLM DNA unwinding, fluorescence dequenching | Potency, µM (series often up to 56.1 µM), hits mostly inhibitors | actives 0.2% (n = 350,000) | AID 2528; also: nearly all actives have a fitted effect of over 35% in size
TRb-SRC2 inh: disrupts binding of human TR beta to SRC2; P10828; TRbeta-SRC2 peptide binding, fluorescence polarization; receptor liganded with 1 µM T3; Potency, µM (doses to about 106 µM), actives largely listed as inhibitors; actives 0.065% (n = 280,000); AID 1469; also: nearly all actives have a fitted effect of over 50% in size
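Binding of a 20-amino-acid Texas Red SRC2 peptide (20 nM) to TRb ligand-binding domain (0.6 uM) with agonist T3 at 1 uM was followed by fluorescence polarization after a 5 hr room-temperature incubation.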
Of the large screens only hits and unclear results are named; the others gave an inactive call; ! = not confirmed by another sample; [ ] = another dose, or the depositor's remark. Rows were chosen to be rich in hits. Some 0.64% of all compounds tested hit in one or more screens of this group. Unless noted, calls follow the shape of the dose curve; as a rule, active = well fitted curve in the direction sought with a large enough effect; inconclusive = small, poorly fitted or top-dose-only effect, or another doubt; inactive = no such curve, though single readings can be large; an effect the other way counts as inactive or inconclusive.

CC(C)CN(CC(C)C)c1nc(N)c(C#N)c(CC#N)c1C#N	RECQ1 inh 28µM
Cc1cc(C)c(S(=O)(=O)/N=C2/C=C(Sc3ncn[nH]3)C(=O)c3ccccc32)cc1C	BLM helicase inh 10µM
CSc1nc(N)nc(SCC(=O)Nc2cccc(F)c2)c1C#N	TR SRC2 fluor cs 1.3µM[quencher], TRb-SRC2 inh inconclusive
CCOC(=O)c1c(C)oc2ccc(NS(=O)(=O)c3ccc(C(=O)O)cc3)cc12	none
CSCC[C@H](NC(=O)[C@H](CC(C)C)NC(=O)CNC(=O)[C@@H]1CCCN1C(=O)[C@H](Cc1ccccc1)NC(=O)[C@H](Cc1ccccc1)NC(=O)[C@H](CC(=O)O)NC(=O)[C@H](Cc1cnc[nH]1)NC(=O)[C@H](CCSC)NC(=O)[C@@H](N)CC(=O)O)C(N)=O	RECQ1 inh 11µM
COc1ccc(CNC(=O)C2CCN(S(=O)(=O)c3ccc4c(ccn4C)c3)CC2)cc1	none (no result: RECQ1 inh)
COc1ccc(CCN(C)CCCN2CCc3cc(OC)c(OC)cc3CC2=O)cc1OC	none
Cc1ccc(NC(=O)CSc2ncc(S(=O)(=O)c3ccccc3)c(=O)[nH]2)cc1C	TR SRC2 fluor cs 0.0003µM[quencher]
O=C(Cc1ccc(S(=O)(=O)N2CCOCC2)s1)Nc1ccc(N2CCOCC2)cc1	none
Cc1cccc(-n2c(O)c(C=Nc3cc(O)ccc3C)c3ccccc3c2=O)n1	none
Cc1ccccc1OCCSc1nc(C)c(Cc2ccccc2)c(=O)[nH]1	TR SRC2 fluor cs 3.2µM[quencher], TRb-SRC2 inh inconclusive (no result: RECQ1 inh)
O=C1c2ccccc2C(=O)c2c(O)c(O)cc(O)c21	RECQ1 inh 6.3µM
OC1(C#CCN2CCOCC2)CCCCC1	none
C[C@@H](N)CCCP(=O)(O)O	none (no result: BLM helicase inh)
CC(C)[C@H](NC(=O)[C@@H]1CSC2c3ccccc3C(=O)N21)C(=O)NCc1ccco1 (some centres undefined)	none (no result: RECQ1 inh, TR SRC2 fluor cs, TRb-SRC2 inh)
CCN(CC)c1cc2c(cc1F)c(=O)c(S(=O)(=O)c1ccc(OC)cc1)cn2Cc1ccccc1	TR SRC2 fluor cs 112µM[quencher] (no result: RECQ1 inh)
CC(C)CC(=O)N[C@H](C(=O)N[C@H](C(=O)N[C@@H](CC(C)C)[C@@H](O)CC(=O)N[C@@H](C)C(=O)N[C@@H](CC(C)C)[C@@H](O)CC(=O)O)C(C)C)C(C)C	RECQ1 inh 32µM!
COc1cccc(-c2nc(SCC(=O)NC3CCCC3)c(-c3ccccc3)[nH]2)c1	none (no result: RECQ1 inh)
CC1=CC(C)(C)N2C(=O)C(=Nc3ccc(O)cc3)c3cccc1c32	BLM helicase inh 32µM, TRb-SRC2 inh 35µM
C=CC[C@](C)(Nc1ccc(OC)cc1)C(=O)OCC	none
O=C1/C(=C\c2cc([N+](=O)[O-])ccc2O)SC(=S)N1Cc1ccc(Cl)cc1	BLM helicase inh 32µM (no result: RECQ1 inh, TR SRC2 fluor cs, TRb-SRC2 inh)
CN(C)CC[C@@](O)(c1ccccc1)c1ccccc1Cl	none (no result: RECQ1 inh, TR SRC2 fluor cs, TRb-SRC2 inh)
CSc1nc(N)nc(SCC(=O)Nc2ccc(Cl)cc2)c1C#N	none
C/C(N)=C(/C#N)C(=O)CSc1nnnn1-c1ccc(C)cc1	RECQ1 inh 20µM
CC(=O)CSc1nnc2cc(C)c3cc(C)cc(C)c3n12	TR SRC2 fluor cs 25µM[quencher] (no result: RECQ1 inh)
CCOC(=O)C1=C(CN2CCN(c3ccc(Cl)cc3)CC2)NC(=O)NC1c1ccc(F)cc1 (centres undefined)	none (no result: RECQ1 inh)
O=C(O)c1cc(-c2ccco2)nn1-c1ccc(Cl)cc1	RECQ1 inh 22µM
CCCCC(CC)COC(=O)CS (centres undefined)	none (no result: RECQ1 inh, BLM helicase inh)
COc1cc(CC(=O)O)ccc1O	none
COc1ccc(C(=O)N/C(=C\c2ccc([N+](=O)[O-])cc2)C(=O)NC(CCSC)C(=O)O)cc1 (centres undefined)	none
CC(=O)NNc1cc(N2CCOCC2)nc(N2CCOCC2)n1	TR SRC2 fluor cs 32µM[fluorescent], TRb-SRC2 inh 28µM
O=C(NCc1ccccc1Cl)c1ccc2c(c1)N(Cc1ccccc1)C(=O)CS2	none (no result: RECQ1 inh)
Cc1cc(C)c(Cn2cnc3nc4c(cc3c2=O)CCCC4)c(C)c1	none (no result: RECQ1 inh)
NS(=O)(=O)c1ccc(NC(=S)NC(=O)c2ccc(-c3ccccc3)cc2)cc1	TR SRC2 fluor cs 0.32µM[quencher]
Cc1cccn2c(=O)c3cc(C#N)c(=NC(=O)c4ccco4)n(Cc4ccco4)c3nc12	BLM helicase inh inconclusive
COc1ccc(OCC(=O)NCC(c2ccc(OC)cc2)N2CCOCC2)cc1 (centres undefined)	TR SRC2 fluor cs 89µM[quencher] (no result: RECQ1 inh)
CCOc1ccccc1CNC(=O)c1nn(C)c2c1CS(=O)(=O)c1ccccc1-2	TR SRC2 fluor cs 0.11µM[quencher] (no result: RECQ1 inh)
CCCN(CCC)CCCNC(=O)c1nn(C)c2c1CS(=O)(=O)c1ccccc1-2	TR SRC2 fluor cs 50µM[quencher] (no result: RECQ1 inh)
CCn1c(C)c(C2=CCN(S(=O)(=O)c3ccc(C)cc3)CC2)c2ccccc21	none
CC(C)(C)n1cnc2cc(NCc3ccccc3Cl)ccc21	TR SRC2 fluor cs inconclusive (no result: RECQ1 inh)
O=S(=O)(O)c1ccc2c(c1)-c1nc-2nc2[nH]c(nc3nc(nc4[nH]c(n1)c1ccc(S(=O)(=O)O)cc41)-c1ccc(S(=O)(=O)O)cc1-3)c1ccc(S(=O)(=O)O)cc21	RECQ1 inh 0.56µM, TR SRC2 fluor cs 2.2µM[quencher], BLM helicase inh 1.6µM, TRb-SRC2 inh inconclusive
CN1CCN(C(=O)C(=O)Nc2c3c(nn2-c2ccc(Cl)cc2)CSC3)CC1	none (no result: RECQ1 inh)
CCC(C)NC(=O)COC(=O)c1csc2c1CCCC2 (centres undefined)	TR SRC2 fluor cs 0.0004µM[quencher], TRb-SRC2 inh inconclusive
CC(C)NC[C@@H](O)c1ccc(O)c(O)c1	BLM helicase inh inconclusive
CC(C)CNC(=S)NNC(=O)c1csc2c1CCCC2	none
CC1CN(C(=O)N2CCC(C(=O)NCCCc3ccccc3)CC2)c2cc(Cl)ccc2O1 (centres undefined)	TR SRC2 fluor cs inconclusive (no result: RECQ1 inh)
CCc1ccc(CNC(=O)c2nn(C)c3c2CS(=O)(=O)c2ccccc2-3)cc1	none (no result: RECQ1 inh, TR SRC2 fluor cs, TRb-SRC2 inh)
C=CCN1C(=O)/C(=C2/Sc3ccccc3N2CC)SC1=S	none (no result: RECQ1 inh, TR SRC2 fluor cs, TRb-SRC2 inh)
O=C(CCn1c(=O)c2ccccc2n(Cc2cccc(F)c2)c1=O)NCc1ccc2c(c1)OCO2	none (no result: RECQ1 inh)
O=c1[nH]c(=O)c2[nH]cnc2[nH]1	none (no result: RECQ1 inh, BLM helicase inh)
CCOC(=O)CSc1nnc2cc(C)c3ccccc3n12	none
CCN(CC)c1ccc(/C=c2\sc3nc4ccccc4n3c2=O)c(O)c1	TR SRC2 fluor cs 50µM[fluorescent]
OCC(CO)(CO)COCC(CO)(CO)CO	none (no result: RECQ1 inh, BLM helicase inh)
COc1ccc(N)c2c1C(=O)c1ccccc1C2=O	TR SRC2 fluor cs 50µM[fluorescent], TRb-SRC2 inh 32µM
C[C@H](Cc1ccc(O)c(O)c1)[C@@H](C)Cc1ccc(O)c(O)c1	RECQ1 inh 2.5µM (no result: BLM helicase inh)
COc1ccc(-c2cc(C(=O)NN)n(-c3ccccc3)n2)cc1	none

Source: PubChem (National Center for Advancing Translational Sciences (NCATS))
